Out of some 69,000 compounds screened, about 8,600 (12%) showed an effect of 50% or more. This excerpt belongs to a sample that is enriched for strong results.

This assay concerns Plasmodium berghei. As to the kind of experiment: Screen against P. berghei liver stage (PbLuc), transformed with Luciferase, at 10uM. Type of assay: functional, HepG2. The conditions noted are these: tested at 10 uM.
With `CNC(=O)N1C[C@@H]2C[C@H](C(=O)NCc3cccnc3)[C@H](C1)O2`, the INHIBITION turned out to be 7.65%.
Consider `Cc1cccc(NC(=O)N2CCC3(CC(=O)N(c4ccsc4)C3)C2)c1` (configuration not stated), for which the INHIBITION stood at 12.4%.
With `CCc1ccc(NC(=O)C2CCN(C(=O)COC)CC2)cc1` the figure was 39.3%; with `CCCN1CCC(CC(=O)N2CC(C)(C)[C@@](C)(O)C2)CC1`, 57.2%; with `Nc1nccc(-c2c[nH]nc2C2CCCCC2)n1`, 41.2%.
In the case of `O=C(c1ccoc1)N1CCC2(CC1)C(=O)Nc1ccccc12`, the INHIBITION turned out to be 25.4%.
Regarding `CCC1CCCCN1C(=O)Cn1nc(-c2cc(C)oc2C)cc(N)c1=O` (configuration not stated), the INHIBITION came out at 37.5%.
With `CCn1c(CN(C)C(=O)c2ccc(O)nc2)nc2ccccc21` the figure was -82.4%.
`CC(C)c1nc(CN(C)C(=O)c2ccc(CN3CCCCC3)cc2)cs1`: the INHIBITION turned out to be 65.3%.
Consider `COCCN1C[C@H](NC(=O)CCC(F)(F)F)[C@@H](C(C)C)C1`, for which the INHIBITION is given as 30.9%.
`c1cc(-c2nnc([C@H]3CCN(C4CCOCC4)C3)o2)ccn1`: the INHIBITION came to 54%.
For the compound `CSCc1cccc(S(=O)(=O)N2CCCC2)c1`, the INHIBITION is 33.3%.
As for `CC(NC(=O)N1CCNC(=O)CC1)c1ccc(C(F)(F)F)cc1` (configuration not stated), the INHIBITION was 48.2%.
Consider `CSc1ncc(C(=O)N2C[C@@H]3CC[C@H]2CN(c2ncccn2)C3)cn1`, for which the INHIBITION is listed as 14%.
Take `CC(C)C(=O)N1CCN(C(=O)N(C)C)CC2(CC(=O)N(C)C2)C1` (configuration not stated): the INHIBITION is recorded as 39.8%.
Regarding `Cc1cnc(N2CCOCC3(CCN(c4ccccn4)C3)C2)nc1` (configuration not stated), the INHIBITION is recorded as 34.4%.
With `CCOC(=O)CN1CCC(C(=O)c2cc(F)ccc2F)CC1` the figure was 32.6%; with `CCN(CC)c1ccc2ccc(C(=O)N(C)C)cn12`, 57.1%.
Consider `Cc1ccc(C(=O)NS(=O)(=O)c2c(Cl)cccc2Cl)c(=O)[nH]1`, for which the INHIBITION was 19.4%.
With `CCN(CC)c1ncnc2c(C)nn(CC)c12` the figure was 35.4%.
Consider `CN(C)C(=O)COC1COC2(CCN(CC3CCOCC3)CC2)C1` (configuration not stated), for which the INHIBITION was 12.2%.
Under `O=C(Nc1ccc(Cl)cn1)C1CCCN(CCc2ccncc2)C1` (configuration not stated) stands 74.4%.
In the case of `COCCn1cnc2ccc(NC(=O)c3ccccn3)cc2c1=O`, the INHIBITION is on record as 19.4%.
With `CC(C)c1noc(CCNC(=O)N2CCSC(C(C)C)C2)n1` (configuration not stated) the figure was 37.9%.
For the compound `O=C(CCN1CCCC1c1cccc2c1OCCO2)N1CCOCC1` (configuration not stated), the INHIBITION came to 57.7%.
For `CC(C)(C)Nc1nc(-c2cccnc2)c(-c2ccnc(NCCO)n2)s1`, the INHIBITION is 59%.
On to `CCc1ccc(S(=O)(=O)NCCOc2ccc3nnc(C)n3n2)s1`, for which the INHIBITION came out at 31%.
With `CCOC(=O)N1CCCn2nc(C(=O)NCCN(C)C)cc2C1`, the INHIBITION is listed as -10.2%.
Turning to `CCc1noc(C(C)N(C)CC(=O)Nc2ccccc2Cl)n1` (configuration not stated), the INHIBITION is given as 21.7%.
As for `O=C(NCc1cccnc1)NC1CCC2(CCC(=O)N2CC2CC2)CC1` (configuration not stated), the INHIBITION is given as 40.3%.
Turning to `CN(C)C(=O)COC1COC2(CCN(S(C)(=O)=O)CC2)C1` (configuration not stated), the INHIBITION worked out at 37%.
For `Cc1nn(C)c(Cl)c1C1CCCN1Cc1nnc(C2CC2)n1C` (configuration not stated), the INHIBITION was 7.93%.
On to `CC(C)C1CN(C(=O)c2cc(=O)[nH]c(=O)[nH]2)CCCN1CC1CC1` (configuration not stated), for which the INHIBITION stood at 74.8%.
Take `CC(CN1CCC(CCO)CC1)n1cnc2ccccc21` (configuration not stated): the INHIBITION is given as -0.217%.
As to `COc1ccc2c3c1CN(C(C)=O)CC3=CC(C)(C)CO2`, the INHIBITION came out at 52.5%.
On to `CC(C)c1nc(CN(C)C(=O)CNS(=O)(=O)c2cccs2)cs1`, for which the INHIBITION is 26.6%.
With `O=C(NCCCn1ccnc1)C1CCC(=O)N1Cc1cccs1` (configuration not stated) the figure was 13.9%; with `CSCC(C)(O)CNS(=O)(=O)Cc1ccc(F)cc1` (configuration not stated), 33.7%.
Regarding `Cc1cccc(C)c1-c1cc(NCCO)nc2[nH]ccc12`, the INHIBITION is 45%.
With `CC(=O)N[C@@H]1CN(C2CCN(c3cccc(C)c3C)CC2)C[C@H]1C(C)C` the figure was 66.1%; with `Cc1cccnc1CNC(=O)CC1C(=O)NCCN1CC(C)(C)C` (configuration not stated), 6.29%; with `COc1cccc2c1OCC(NC(=O)NCc1cccs1)C2` (configuration not stated), 20.5%.
On to `Cc1nc(C2CCCN2CC(=O)N(C)Cc2ccsc2)no1` (configuration not stated), for which the INHIBITION is 13.3%.
With `Cc1cccn2c(=O)cc(CN3CCCC3Cn3cccn3)nc12` (configuration not stated) the figure was 65.2%; with `CCCN(Cc1ccc(S(=O)(=O)NC)cc1)Cc1ccccc1OC`, 38.6%.
On to `CC1CC2(CCN(C(=O)c3csnn3)CC2)c2ccccc21` (configuration not stated), for which the INHIBITION is 15.9%.
For the compound `CN(C)Cc1cnc(CC2CCN(CCc3ccccc3)CC2)cn1`, the INHIBITION is reported as 9.05%.
For `c1cc(CN2CCCC2c2noc(C3CC3)n2)on1` (configuration not stated), the INHIBITION amounted to 37.4%.
In the case of `Cc1nc(CNc2nc3c(s2)c(C)nn3C)cs1`, the INHIBITION is 40.8%.
For the compound `Cc1nc(N2CCC(C(O)c3nccn3C)CC2)c2cccnc2n1` (configuration not stated), the INHIBITION is -11.6%.
Consider `CCn1nc(C(C)C)cc1C(=O)NCC1CCCN(c2ccccn2)C1` (configuration not stated), for which the INHIBITION turned out to be 45%.
Turning to `Cc1noc(CCCNC(=O)N2CCc3ccccc3C2CO)n1` (configuration not stated), the INHIBITION turned out to be 14.4%.

These data come from ChEMBL document CHEMBL4513216, “Probing the Open Global Health Chemical Diversity Library for Multistage-Active Starting Points for Next-Generation Antimalarials” (ACS Infect Dis, 2020).
